The supplement of paper PMC10849652
Targets with a hit are over-represented here; the source holds about 7,900 in all. About 0.6% of all pairs of compound and target were hits.

Assays:
Experiment in all cases: log2 fold change, soluble protein after heating vs DMSO (PISA); higher = thermal stabilisation; K562 cells, 10 uM, 30 min; active = over 0.2 and 3.5 SD of the protein, either way, in both replicates (recomputed)
[1] = compound: CC1=C(C=C(C=C1)NC(=O)C2=CC(=CC=C2)C(C)(C)C#N)NC3=CC4=C(C=C3)N=CN(C4=O)C
Procedure, shortened: (§1)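 For each measurement, 10 μM compound was applied for 30 min to K562 cells at 2×10^6 cells/mL. Aliquots were heated for 3 min across 48°C-58°C, pooled, and extracted in PBS with 0.5% NP-40 at 4°C; the supernatant after 21,000xg for 90 min was soluble protein. This was quantified by TMTpro 16plex LC-MS/MS with channel sums equalised, and thermal stability was reported relative to control samples from duplicates, on a log2 fold-change scale.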

[2] = compound: CC1=C(C=C(C=C1)NC(=O)C2=CC(=CC=C2)N(C)C)NC(=O)C3=CC=C(C=C3)O
Procedure, shortened: as §1

[3] = compound: CC1=CC=C(C=C1)SC2=C3C=C(SC3=CN=C2)C(=O)N
Procedure, shortened: as §1

[4] = compound: CC1=NC(=CC=C1)C2=C(N=C(N2)C(C)(C)C)C3=CC4=NC=CN=C4C=C3
Procedure, shortened: as §1

Nexturastat A = compound: CCCCN(Cc1ccc(C(=O)NO)cc1)C(=O)Nc1ccccc1 [Nexturastat A]
Procedure, shortened: as §1

vemurafenib = compound: CCCS(=O)(=O)Nc1ccc(F)c(C(=O)c2c[nH]c3ncc(-c4ccc(Cl)cc4)cc23)c1F [vemurafenib]
Procedure, shortened: as §1

[5] = compound: CCCS(=O)(=O)Nc1ccc(F)c(C(=O)c2c[nH]c3ncc(Cl)cc23)c1F
Procedure, shortened: as §1

[6] = compound: CCCc1cc(C)[nH]c(=O)c1CNC(=O)c1cc(-c2ccnc(N3CCN(C)CC3)c2)cc2c1cnn2C(C)C
Procedure, shortened: as §1

givinostat = compound: CCN(CC)Cc1ccc2cc(COC(=O)Nc3ccc(C(=O)NO)cc3)ccc2c1 [givinostat]
Procedure, shortened: as §1

barasertib = compound: CCN(CCCOc1ccc2c(Nc3cc(CC(=O)Nc4cccc(F)c4)[nH]n3)ncnc2c1)CCOP(=O)(O)O [barasertib]
Procedure, shortened: as §1

Measured: log2 fold change

AGPAT1 (UniProt Q99943)
Chain of UniProt Q99943 (Q99943 whole entry, looked up): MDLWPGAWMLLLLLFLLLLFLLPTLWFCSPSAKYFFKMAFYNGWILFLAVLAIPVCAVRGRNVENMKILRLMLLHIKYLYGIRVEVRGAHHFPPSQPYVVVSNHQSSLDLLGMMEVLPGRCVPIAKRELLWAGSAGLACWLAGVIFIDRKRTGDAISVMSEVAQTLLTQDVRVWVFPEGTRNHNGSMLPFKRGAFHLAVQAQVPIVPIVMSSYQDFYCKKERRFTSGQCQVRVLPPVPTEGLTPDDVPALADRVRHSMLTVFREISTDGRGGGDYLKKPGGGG
inactive: [1] -0.037 | [2] -0.029 | [3] -0.014 | [4] -0.03 | Nexturastat A -0.052 | vemurafenib 0.017 | [5] -0.004 | [6] 0.004 | givinostat 0.005 | barasertib 0.047

ATF7 isoform 6 (UniProt P17544)
inactive: [1] 0.465 | [2] -0.163 | [3] -0.155 | [4] -0.085 | Nexturastat A -0.042 | vemurafenib 0.045 | [5] 0.239 | [6] -0.032 | givinostat -0.131 | barasertib -0.033

ATP2A3 isoform 2 (UniProt Q93084)
inactive: [1] -0.024 | [2] -0.001 | [3] -0.013 | [4] 0.004 | Nexturastat A 0 | vemurafenib -0.004 | [5] 0.032 | [6] 0.042 | givinostat -0.01 | barasertib 0.011

AK6 (UniProt Q9Y3D8)
Chain of UniProt Q9Y3D8 (Q9Y3D8 whole entry, looked up): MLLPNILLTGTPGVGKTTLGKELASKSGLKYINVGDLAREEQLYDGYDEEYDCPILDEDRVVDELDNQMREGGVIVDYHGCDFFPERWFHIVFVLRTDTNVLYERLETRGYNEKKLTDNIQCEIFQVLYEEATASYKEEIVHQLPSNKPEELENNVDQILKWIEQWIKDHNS
inactive: [1] 0.02 | [2] -0.04 | [3] 0.012 | [4] 0.032 | Nexturastat A -0.056 | vemurafenib 0.1 | [5] 0.053 | [6] 0.076 | givinostat 0.083 | barasertib 0.138

BUB1B isoform 3 (UniProt O60566)
Chain of UniProt O60566 (O60566 whole entry, looked up): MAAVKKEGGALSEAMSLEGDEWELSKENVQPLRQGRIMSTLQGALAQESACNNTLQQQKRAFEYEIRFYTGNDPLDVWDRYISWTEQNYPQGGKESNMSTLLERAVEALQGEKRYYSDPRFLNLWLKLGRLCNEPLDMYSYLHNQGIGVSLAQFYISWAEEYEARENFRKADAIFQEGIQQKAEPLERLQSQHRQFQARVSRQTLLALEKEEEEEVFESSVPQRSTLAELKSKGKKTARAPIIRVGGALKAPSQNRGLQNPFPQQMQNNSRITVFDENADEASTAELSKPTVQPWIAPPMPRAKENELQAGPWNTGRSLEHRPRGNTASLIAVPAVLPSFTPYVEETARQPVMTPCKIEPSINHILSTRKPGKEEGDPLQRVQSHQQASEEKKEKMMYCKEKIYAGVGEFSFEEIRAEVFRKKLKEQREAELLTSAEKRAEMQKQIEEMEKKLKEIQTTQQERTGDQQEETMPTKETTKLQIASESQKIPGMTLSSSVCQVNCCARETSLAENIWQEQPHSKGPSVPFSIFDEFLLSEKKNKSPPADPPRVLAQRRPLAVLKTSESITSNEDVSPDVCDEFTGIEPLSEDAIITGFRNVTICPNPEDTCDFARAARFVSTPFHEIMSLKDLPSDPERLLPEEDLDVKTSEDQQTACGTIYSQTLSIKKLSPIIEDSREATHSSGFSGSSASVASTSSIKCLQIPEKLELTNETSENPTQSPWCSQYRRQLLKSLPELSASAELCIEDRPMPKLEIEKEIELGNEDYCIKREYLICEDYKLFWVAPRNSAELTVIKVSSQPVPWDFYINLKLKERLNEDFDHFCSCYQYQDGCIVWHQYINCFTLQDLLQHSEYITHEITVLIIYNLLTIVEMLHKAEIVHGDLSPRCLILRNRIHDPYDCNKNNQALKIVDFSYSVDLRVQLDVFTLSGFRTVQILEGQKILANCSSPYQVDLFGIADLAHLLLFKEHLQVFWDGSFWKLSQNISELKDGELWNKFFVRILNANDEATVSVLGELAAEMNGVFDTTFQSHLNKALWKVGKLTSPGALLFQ
inactive: [1] 0.004 | [2] -0.031 | [3] 0.059 | [4] -0.014 | Nexturastat A 0.087 | vemurafenib 0.058 | [5] 0.14 | [6] 0.043 | givinostat 0.118 | barasertib 0.034

AUP1 (UniProt Q9Y679)
Chain of UniProt Q9Y679 (Q9Y679 whole entry, looked up): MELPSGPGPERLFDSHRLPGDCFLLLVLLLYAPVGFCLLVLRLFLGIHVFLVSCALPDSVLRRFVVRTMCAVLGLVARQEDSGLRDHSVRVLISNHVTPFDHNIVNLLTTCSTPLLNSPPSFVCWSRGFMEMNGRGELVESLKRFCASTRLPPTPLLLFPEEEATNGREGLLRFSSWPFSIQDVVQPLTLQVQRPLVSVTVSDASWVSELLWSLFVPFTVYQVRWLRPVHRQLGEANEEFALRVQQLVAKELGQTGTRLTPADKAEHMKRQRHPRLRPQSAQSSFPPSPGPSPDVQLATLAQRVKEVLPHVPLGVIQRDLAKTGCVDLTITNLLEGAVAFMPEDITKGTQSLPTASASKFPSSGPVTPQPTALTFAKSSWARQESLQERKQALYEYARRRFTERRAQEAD
inactive: [1] 0.054 | [2] 0.021 | [3] 0.009 | [4] -0.005 | Nexturastat A -0.048 | vemurafenib 0.121 | [5] 0.058 | [6] -0.056 | givinostat 0.028 | barasertib 0.06

ADD1 isoform 3 (UniProt P35611)
Chain of UniProt P35611 (P35611 whole entry, looked up): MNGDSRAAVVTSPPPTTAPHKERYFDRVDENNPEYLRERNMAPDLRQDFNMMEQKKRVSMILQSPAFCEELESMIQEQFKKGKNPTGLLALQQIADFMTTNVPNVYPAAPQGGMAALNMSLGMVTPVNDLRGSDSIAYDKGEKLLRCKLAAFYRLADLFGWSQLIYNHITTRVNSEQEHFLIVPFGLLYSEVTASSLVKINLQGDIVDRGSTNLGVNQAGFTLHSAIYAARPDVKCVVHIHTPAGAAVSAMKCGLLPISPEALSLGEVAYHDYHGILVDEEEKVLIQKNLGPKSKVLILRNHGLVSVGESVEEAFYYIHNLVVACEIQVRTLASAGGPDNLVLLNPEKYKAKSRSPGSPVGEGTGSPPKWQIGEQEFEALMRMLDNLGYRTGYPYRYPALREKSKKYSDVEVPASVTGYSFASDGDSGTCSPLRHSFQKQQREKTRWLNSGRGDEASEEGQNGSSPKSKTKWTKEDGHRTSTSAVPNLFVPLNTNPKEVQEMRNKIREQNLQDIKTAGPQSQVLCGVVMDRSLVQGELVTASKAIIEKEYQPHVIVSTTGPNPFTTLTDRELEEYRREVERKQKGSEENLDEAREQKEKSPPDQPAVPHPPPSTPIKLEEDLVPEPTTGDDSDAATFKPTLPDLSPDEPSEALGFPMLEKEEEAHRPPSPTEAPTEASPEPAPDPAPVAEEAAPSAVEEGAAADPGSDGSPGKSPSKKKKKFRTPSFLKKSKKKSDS
inactive: [1] -0.015 | [2] -0.031 | [3] -0.026 | [4] 0.015 | Nexturastat A 0.025 | vemurafenib -0.059 | [5] 0.013 | [6] -0.025 | givinostat -0.015 | barasertib -0.022

BMP2K (UniProt Q9NSY1)
inactive: [1] 0.01 | [2] 0.033 | [3] -0.017 | [4] -0.011 | Nexturastat A 0.126 | vemurafenib 0.011 | [5] 0.01 | [6] -0.04 | givinostat 0.007 | barasertib -0.014

ACO2 (UniProt Q99798)
inactive: [1] 0.071 | [2] -0.063 | [3] 0.012 | [4] 0.035 | Nexturastat A -0.073 | vemurafenib 0.055 | [5] 0.027 | [6] -0.003 | givinostat -0.014 | barasertib 0.037

AGPAT3 isoform 3 (UniProt Q9NRZ7)
inactive: [1] 0.019 | [2] 0 | [3] 0.016 | [4] 0.003 | Nexturastat A -0.076 | vemurafenib -0.001 | [5] 0.043 | [6] -0.039 | givinostat 0.008 | barasertib 0.057

AGRN (UniProt O00468)
inactive: [1] -0.089 | [2] -0.294 | [3] -0.031 | [4] 0.014 | Nexturastat A -0.051 | vemurafenib -0.025 | [5] -0.072 | [6] 0.024 | givinostat -0.011 | barasertib 0.011

ABCC5 (UniProt O15440)
inactive: [1] 0.107 | [2] -0.033 | [3] 0.035 | [4] -0.073 | Nexturastat A 0.007 | vemurafenib -0.183 | [5] -0.031 | [6] 0.1 | givinostat 0.028 | barasertib 0.026

ATP1B3 (UniProt P54709)
inactive: [1] 0 | [2] -0.015 | [3] -0.02 | [4] 0.046 | Nexturastat A -0.065 | vemurafenib 0.005 | [5] -0.036 | [6] -0.018 | givinostat -0.055 | barasertib -0.021

ARFGEF1 (UniProt Q9Y6D6)
inactive: [1] -0.03 | [2] -0.013 | [3] -0.014 | [4] 0 | Nexturastat A -0.042 | vemurafenib 0.035 | [5] 0.041 | [6] 0.155 | givinostat 0.029 | barasertib -0.015

ATAD1 (UniProt Q8NBU5)
inactive: [1] 0.019 | [2] -0.034 | [3] 0.012 | [4] -0.012 | Nexturastat A -0.305 | vemurafenib 0.076 | [5] 0.022 | [6] 0.045 | givinostat 0.046 | barasertib 0.055

ATP6V1C1 (UniProt P21283)
inactive: [1] 0.004 | [2] -0.037 | [3] -0.024 | [4] -0.033 | Nexturastat A 0.131 | vemurafenib -0.018 | [5] 0.057 | [6] 0.026 | givinostat 0.031 | barasertib 0.062

ATP11A (UniProt P98196)
Chain of UniProt P98196 (P98196 whole entry, looked up): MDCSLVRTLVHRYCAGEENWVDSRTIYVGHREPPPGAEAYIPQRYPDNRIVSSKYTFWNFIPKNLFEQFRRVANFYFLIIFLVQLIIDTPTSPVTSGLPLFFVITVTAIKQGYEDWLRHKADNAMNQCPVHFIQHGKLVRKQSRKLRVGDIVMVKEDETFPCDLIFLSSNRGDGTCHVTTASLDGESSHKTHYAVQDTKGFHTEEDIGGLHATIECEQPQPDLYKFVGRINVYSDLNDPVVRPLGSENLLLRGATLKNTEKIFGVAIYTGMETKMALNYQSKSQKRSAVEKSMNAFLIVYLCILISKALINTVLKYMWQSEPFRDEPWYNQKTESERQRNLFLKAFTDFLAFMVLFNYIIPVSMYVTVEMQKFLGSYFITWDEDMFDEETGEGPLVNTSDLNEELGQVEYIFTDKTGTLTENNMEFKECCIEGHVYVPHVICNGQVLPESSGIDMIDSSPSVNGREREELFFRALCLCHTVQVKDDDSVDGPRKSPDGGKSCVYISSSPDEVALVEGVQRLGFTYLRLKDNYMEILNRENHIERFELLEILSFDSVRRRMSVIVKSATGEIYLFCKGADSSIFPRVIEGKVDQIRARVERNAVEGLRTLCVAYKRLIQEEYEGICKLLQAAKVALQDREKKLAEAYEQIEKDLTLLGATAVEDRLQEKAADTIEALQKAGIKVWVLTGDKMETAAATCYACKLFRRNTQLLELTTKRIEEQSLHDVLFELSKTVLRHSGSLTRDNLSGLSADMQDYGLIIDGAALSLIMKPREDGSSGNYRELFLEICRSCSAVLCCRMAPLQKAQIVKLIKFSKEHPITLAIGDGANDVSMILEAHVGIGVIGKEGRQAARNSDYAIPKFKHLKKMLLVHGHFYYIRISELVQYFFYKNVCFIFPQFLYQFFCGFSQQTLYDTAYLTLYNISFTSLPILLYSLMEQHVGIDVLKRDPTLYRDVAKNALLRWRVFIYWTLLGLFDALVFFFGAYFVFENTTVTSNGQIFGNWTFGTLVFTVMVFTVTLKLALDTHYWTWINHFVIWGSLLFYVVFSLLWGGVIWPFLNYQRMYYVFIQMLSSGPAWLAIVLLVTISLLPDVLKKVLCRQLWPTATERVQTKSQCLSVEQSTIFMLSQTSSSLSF
inactive: [1] -0.033 | [2] -0.022 | [3] -0.039 | [4] -0.007 | Nexturastat A -0.005 | vemurafenib 0.032 | [5] -0.027 | [6] -0.035 | givinostat -0.007 | barasertib -0.033

ATP1A1 (UniProt P05023)
inactive: [1] 0.002 | [2] 0.01 | [3] 0.015 | [4] 0.025 | Nexturastat A -0.019 | vemurafenib 0.017 | [5] 0.005 | [6] 0.068 | givinostat -0.001 | barasertib -0.02

ACTR1B (UniProt P42025)
inactive: [1] -0.056 | [2] -0.124 | [3] 0.001 | [4] -0.003 | Nexturastat A -0.134 | vemurafenib -0.029 | [5] -0.022 | [6] -0.009 | givinostat 0.006 | barasertib 0.031

ACACB (UniProt O00763)
inactive: [1] -0.037 | [2] 0.01 | [3] 0.006 | [4] -0.065 | Nexturastat A 0.344 | vemurafenib 0.108 | [5] 0.012 | [6] 0.152 | givinostat 0.149 | barasertib 0.06

BOP1 (UniProt Q14137)
inactive: [1] -0.06 | [2] 0.007 | [3] 0.015 | [4] 0.023 | Nexturastat A 0.162 | vemurafenib 0.047 | [5] -0.006 | [6] 0.055 | givinostat 0.09 | barasertib -0.054

ARFIP1 (UniProt P53367)
inactive: [1] -0.031 | [2] 0.042 | [3] 0.022 | [4] -0.006 | Nexturastat A -0.081 | vemurafenib -0.026 | [5] 0.084 | [6] 0.045 | givinostat 0.058 | barasertib 0.046

ASNS (UniProt P08243)
inactive: [1] 0.008 | [2] 0.007 | [3] 0.026 | [4] 0.025 | Nexturastat A -0.045 | vemurafenib 0.007 | [5] 0.013 | [6] 0 | givinostat -0.004 | barasertib -0.004

BCAP29 isoform 2 (UniProt Q9UHQ4)
inactive: [1] -0.078 | [2] 0.006 | [3] 0.015 | [4] 0.01 | Nexturastat A -0.032 | vemurafenib -0.033 | [5] -0.036 | [6] -0.116 | givinostat -0.075 | barasertib 0.025

ATP13A2 (UniProt Q9NQ11)
inactive: [1] 0.017 | [2] 0.009 | [3] 0.035 | [4] 0.055 | Nexturastat A 0.001 | vemurafenib 0.085 | [5] -0.037 | [6] 0.014 | givinostat -0.044 | barasertib -0.052

ARMC10 (UniProt Q8N2F6)
Chain of UniProt Q8N2F6 (Q8N2F6 whole entry, looked up): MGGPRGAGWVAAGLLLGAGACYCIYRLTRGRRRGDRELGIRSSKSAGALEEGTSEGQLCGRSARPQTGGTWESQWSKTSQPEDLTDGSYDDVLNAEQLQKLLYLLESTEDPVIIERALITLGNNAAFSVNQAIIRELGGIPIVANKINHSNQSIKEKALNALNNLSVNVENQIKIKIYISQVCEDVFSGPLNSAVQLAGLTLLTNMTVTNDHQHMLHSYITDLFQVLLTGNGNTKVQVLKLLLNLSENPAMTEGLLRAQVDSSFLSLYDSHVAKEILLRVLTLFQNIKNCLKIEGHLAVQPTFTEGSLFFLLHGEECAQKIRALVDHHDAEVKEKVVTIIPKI
inactive: [1] 0.03 | [2] -0.087 | [3] -0.019 | [4] -0.046 | Nexturastat A 0.056 | vemurafenib 0.12 | [5] 0.074 | [6] 0.072 | givinostat 0.063 | barasertib 0.019

ARL6IP6 (UniProt Q8N6S5)
inactive: [1] -0.112 | [2] -0.038 | [3] 0.009 | [4] -0.071 | Nexturastat A 0.106 | vemurafenib 0 | [5] 0.049 | [6] 0.034 | givinostat 0.099 | barasertib -0.048

ATP6V0A2 (UniProt Q9Y487)
Chain of UniProt Q9Y487 (Q9Y487 whole entry, looked up): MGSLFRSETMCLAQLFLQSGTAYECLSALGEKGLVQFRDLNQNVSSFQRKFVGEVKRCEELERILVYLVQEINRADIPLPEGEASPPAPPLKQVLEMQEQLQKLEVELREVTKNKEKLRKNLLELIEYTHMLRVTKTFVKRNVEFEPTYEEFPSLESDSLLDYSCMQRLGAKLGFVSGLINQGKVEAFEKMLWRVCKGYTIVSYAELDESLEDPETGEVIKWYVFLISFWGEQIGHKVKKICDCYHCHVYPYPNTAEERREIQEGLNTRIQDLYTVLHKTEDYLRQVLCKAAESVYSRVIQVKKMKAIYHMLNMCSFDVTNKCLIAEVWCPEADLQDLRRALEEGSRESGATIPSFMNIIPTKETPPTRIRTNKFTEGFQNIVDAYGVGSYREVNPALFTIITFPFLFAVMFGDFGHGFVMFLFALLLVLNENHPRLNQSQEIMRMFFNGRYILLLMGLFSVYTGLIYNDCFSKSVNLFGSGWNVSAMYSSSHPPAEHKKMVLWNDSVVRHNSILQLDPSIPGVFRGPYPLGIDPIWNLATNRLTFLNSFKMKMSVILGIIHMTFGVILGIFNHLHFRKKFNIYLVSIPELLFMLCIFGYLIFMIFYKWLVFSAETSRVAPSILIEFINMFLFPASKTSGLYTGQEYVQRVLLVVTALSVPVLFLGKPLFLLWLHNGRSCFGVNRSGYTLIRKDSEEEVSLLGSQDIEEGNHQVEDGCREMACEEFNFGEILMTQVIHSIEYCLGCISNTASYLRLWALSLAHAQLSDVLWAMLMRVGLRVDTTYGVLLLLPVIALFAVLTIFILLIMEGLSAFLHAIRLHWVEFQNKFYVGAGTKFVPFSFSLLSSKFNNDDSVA
inactive: [1] 0.021 | [2] 0.016 | [3] 0.006 | [4] -0.013 | Nexturastat A 0.024 | vemurafenib 0.026 | [5] 0.014 | [6] 0.014 | givinostat 0.02 | barasertib 0.008

AIP (UniProt O00170)
inactive: [1] 0.014 | [2] -0.074 | [3] 0.032 | [4] 0.07 | Nexturastat A -0.07 | vemurafenib 0.071 | [5] 0.088 | [6] 0.065 | givinostat 0.043 | barasertib 0.031

AKT1 (UniProt P31749)
inactive: [1] 0.118 | [2] -0.105 | [3] -0.035 | [4] 0.019 | Nexturastat A 0.145 | vemurafenib -0.227 | [5] 0.008 | [6] 0.049 | givinostat 0.133 | barasertib -0.03
